# Where a name gives a salt, the structure may show the parent alone.
# System: Staphylococcus aureus Sa2 (MRSA, cystic fibrosis isolate)
# Test: growth reduction vs untreated control (OD550); higher = stronger antibacterial activity
# Conditions: 0.1 mM; 24 h
# Description: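 Single-dose screen of the MedChem Express Drug Repurposing Library (0.1 mM, 1% DMSO) against planktonic MRSA S. aureus Sa2 (CF isolate) in TSB in 96-well plates, 37 °C aerobic, 24 h. Assays were run in triplicate and repeated twice.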
row,Structure (SMILES),growth reduction [%]
1,CN[C@H]1CC[C@@H](c2ccc(Cl)c(Cl)c2)c2ccccc21 [Sertraline (hydrochloride)],100
2,CCCCCCCCCCCCN1CCCCCC1=O [Laurocapram],100
3,O=C1NCCN1CCN1CCC(c2cn(-c3ccc(F)cc3)c3ccc(Cl)cc23)CC1 [Sertindole],93.6
4,C[C@H](Nc1cc(-c2cnn(C)c2)cc(Nc2cnccn2)n1)c1ccc(F)cc1 [Ilginatinib (maleate)],100
5,Clc1ccc(CO/N=C(\Cn2ccnc2)c2ccc(Cl)cc2Cl)c(Cl)c1 [Oxiconazole nitrate],100
6,CC(=O)Oc1ccccc1C(=O)Nc1ncc([N+](=O)[O-])s1 [Nitazoxanide],99.5
7,Cc1cccc(/C=N/Nc2cc(N3CCOCC3)nc(OCCc3ccccn3)n2)c1 [Apilimod (mesylate)],97.4
8,Cc1cc(CC(C)CC(C)(C)C)n(O)c(=O)c1 (stereo not given) [Piroctone olamine],100
9,COC(=O)C1=C(C)NC(C)=C(C(=O)OC(C)C)C1c1cccc2nonc12 (stereo not given) [Isradipine],100
10,CC(C)COc1ccc(CNC(=O)N(Cc2ccc(F)cc2)C2CCN(C)CC2)cc1 [Pimavanserin tartrate],100
11,COc1cc2ncnc(Nc3ccc(F)c(Cl)c3)c2cc1NC(=O)/C=C/CN1CCCCC1 [Dacomitinib],100
12,Cc1ccc(Cl)c(Nc2ccccc2C(=O)O)c1Cl [Meclofenamate (sodium)],97.2
13,NC(=O)c1cccc2cn(-c3ccc([C@@H]4CCCNC4)cc3)nc12 [Niraparib (tosylate)],99.5
14,COc1ccc(Cl)c(Nc2nc3ccccc3nc2NS(=O)(=O)c2cccc(NC(=O)C(C)(C)N)c2)c1 [Pilaralisib],100
15,C[C@@H](O[C@H]1OCCN(Cc2n[nH]c(=O)[nH]2)[C@H]1c1ccc(F)cc1)c1cc(C(F)(F)F)cc(C(F)(F)F)c1 [Aprepitant],98.2
16,COc1cccc(OC)c1-c1cc(C(=O)NC2(C(=O)O)C3CC4CC(C3)CC2C4)nn1-c1ccnc2cc(Cl)ccc12 (stereo not given) [Meclinertant],100
17,CC1(C)CC=C(c2nc(C3CC(C)(C)OC(C)(C)C3)ccc2NC(=O)c2nc(C#N)c[nH]2)CC1 [Edicotinib],99.3
18,CCc1nc(-c2cccc(C)c2)c(-c2ccnc(NC(=O)c3ccccc3)c2)s1,100
19,CCc1cc(F)c2nc(N3CCC(NC4CCOCC4)CC3)c(-c3nc(C)no3)c(C)c2c1,100
20,COc1cccc2c1c(O)c(C(=O)N(C)c1ccc(C(F)(F)F)cc1)c(=O)n2C [Tasquinimod],92.4

row,Structure (SMILES),growth reduction [%]
1,C=C1C[C@H]2[C@@H]3CCC4=CC(=O)CC[C@@H]4[C@H]3CC[C@]2(C)[C@@]1(OC(C)=O)C(C)=O [Nestoron],93.2
2,Cc1ccc([C@@H]2O[C@H](CO)[C@@H](O)[C@H](O)[C@H]2O)cc1Cc1ccc(-c2ccc(F)cc2)s1 [Canagliflozin],100
3,CC1(C)CCC(C)(C)c2cc(NC(=O)c3ccc(C(=O)O)cc3)ccc21 [Tamibarotene],95.5
4,O=C(NCc1c(F)cc(F)cc1F)c1cn2c(c(O)c1=O)C(=O)N1[C@H]3CC[C@H](C3)O[C@@H]1C2 [Bictegravir],100
5,CCCCCCNC(=O)n1cc(F)c(=O)[nH]c1=O [Carmofur],100
6,CC(C)(C)c1nc(-c2cccc(NS(=O)(=O)c3c(F)cccc3F)c2F)c(-c2ccnc(N)n2)s1 [Dabrafenib (Mesylate)],98.3
7,CCOc1nc2cccc(C(=O)OC(C)OC(=O)OC3CCCCC3)c2n1Cc1ccc(-c2ccccc2-c2nn[nH]n2)cc1 (stereo not given) [Candesartan Cilexetil],100
8,O=C1Nc2ccc(Cl)cc2[C@@](C#CC2CC2)(C(F)(F)F)O1 [Efavirenz],96.6
9,CC(C)/N=c1\cc2n(-c3ccc(Cl)cc3)c3ccccc3nc-2cc1Nc1ccc(Cl)cc1 [Clofazimine],100
10,O=[N+]([O-])c1ccc(O)c2ncccc12 [Nitroxoline],98.4
11,C[C@H]1O[C@@H](n2cc(F)c(=O)[nH]c2=O)[C@H](O)[C@@H]1O [Doxifluridine],97.9
12,NC(=O)[C@@H]1CC[C@@H]2CN1C(=O)N2OS(=O)(=O)O [Avibactam (sodium)],96.6
13,COCC[n+]1c2c(n(Cc3cnccn3)c1C)C(=O)c1ccccc1C2=O [Sepantronium (bromide)],100
14,O=C(c1ccc(OCCN2CCCCC2)cc1)c1c(-c2ccc(O)cc2)sc2cc(O)ccc12 [Raloxifene (hydrochloride)],99.8
15,Nc1ccc(S(=O)(=O)Nc2cnc3c(Cl)cccc3n2)cc1 [Chloroquinoxaline sulfonamide],91.6
16,Cc1cc([C@H](C)Nc2nccc(N3C(=O)OC[C@@H]3[C@@H](C)F)n2)ncc1-c1ccnc(C(F)(F)F)c1,100
17,C1=N/C2=N/c3ccc(OCCN4CCCC4)c(c3)COC/C=C/COCc3cccc(c3)C(=C1)N2 [Pacritinib],100
18,Nc1ccn([C@@H]2O[C@H](CO)[C@@H](O)C2(F)F)c(=O)n1 [Gemcitabine (hydrochloride)],100
19,CCCCCOc1ccccc1/C(=C\SC)n1ccnc1 [Neticonazole],100
20,COc1cc(C)c2c(Oc3cccc(C(F)(F)F)c3)c(OC)cc(NC(C)CCCN)c2n1 (stereo not given) [Tafenoquine (Succinate)],100

# — the supplement of paper PMC12024424
